± gives the standard deviation of the averaged measurements.
Assays:
Assay in all cases: cell viability (% of vehicle); higher = less cytotoxic
Settings in all cases: 10 µM; 72 h
HCI01 = system: HCI01 (cells of a triple-negative basal-like breast cancer xenograft)
HCI03 = system: HCI03 (cells of an ER-positive luminal breast cancer xenograft)
HCI09 = system: HCI09 (cells of a triple-negative luminal androgen receptor type breast cancer xenograft)
HCI11 = system: HCI11 (cells of an ER-positive luminal breast cancer xenograft)
HCI13 = system: HCI13 (cells of an ER-positive luminal breast cancer xenograft)
HCI16 = system: HCI16 (cells of a triple-negative basal-like breast cancer xenograft)
UCD52 = system: UCD52 (cells of a triple-negative basal-like breast cancer xenograft)
WHIM2 = system: WHIM2 (cells of a triple-negative basal-like breast cancer xenograft)
WHIM30 = system: WHIM30 (cells of a triple-negative basal-like breast cancer xenograft)
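Further: PDX cells carrying CMV promoter-driven luciferase, viability read as total photon flux per second by IVIS imaging following D-luciferin, vehicle control 0.1% DMSO.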

SMILES | cell viability (HCI01) | cell viability (HCI03) | cell viability (HCI09) | cell viability (HCI11) | cell viability (HCI13) | cell viability (HCI16) | cell viability (UCD52) | cell viability (WHIM2) | cell viability (WHIM30)
CS(=O)(=O)c1ccc(C(O)C(CF)NC(=O)C(Cl)Cl)cc1 (stereo not given) [Florfenicol] | 118 ± 25 | 118 | 89.5 ± 2.1 | 101 | 114 ± 8.4 | 116 | 102 ± 2.6 | 87.4 ± 18 | 99.1 ± 6.9
CC#CC1(O)CCC2C3CCC4=CC(=O)CCC4=C3C(c3ccc(N(C)C)cc3)CC21C (stereo not given) [Mifepristone] | 113 ± 13 | 99.2 | 72.6 ± 18 | 73.5 | 47.5 ± 0.63 | 89.3 | 73.3 ± 6.9 | 89.7 ± 2.1 | 93.3 ± 3
CC(=O)NC(CS)C(=O)O (stereo not given) [Acetylcysteine] | 91.6 ± 7.3 | 113 | 94.3 ± 16 | 90 | 97.3 ± 27 | 118 | 89.98 ± 0.47 | 124 ± 1.8 | 96.8 ± 14
CN(C)CCc1c[nH]c2ccc(CC3COC(=O)N3)cc12 (stereo not given) [Zolmitriptan] | 86.8 ± 19 | 134 | 107 ± 11 | 96 | 119 ± 21 | 107 | 94.8 ± 8.3 | 86.6 ± 2.1 | 131 ± 11
Nc1ccc(C(=O)[O-])c(O)c1.O.O.[Na+] [Sodium 4-Aminosalicylate] | 138 ± 21 | 157 | 108 ± 20 | 95.3 | 96.8 ± 13 | 143 | 77.7 ± 16 | 87.9 ± 20 | 92.3 ± 1.1
Cc1ccc(-n2nc(C(C)(C)C)cc2NC(=O)Nc2ccc(OCCN3CCOCC3)c3ccccc23)cc1 [BIRB 796 (Doramapimod)] | 138 ± 41 | 89.6 | 93.5 ± 19 | 71.1 | 48.5 ± 3.4 | 87.4 | 62.1 ± 7 | 89.8 ± 8 | 103 ± 18
CCCCS(=O)(=O)NC(Cc1ccc(OCCCCC2CCNCC2)cc1)C(=O)O.Cl.O (stereo not given) [Tirofiban hydrochloride monohydrate] | 119 ± 1.7 | 123 | 107 ± 8.2 | 106 | 135 ± 8.5 | 101 | 91.9 ± 7.1 | 99.1 ± 24 | 113 ± 22
Cl.NC(N)=NC(=O)Cc1c(Cl)cccc1Cl [Guanfacine hydrochloride] | 117 ± 15 | 97.6 | 82.1 ± 9.4 | 86.2 | 107 ± 6.5 | 94.4 | 93.2 ± 6 | 102 ± 9.9 | 132 ± 19
O=C(NCC1CN(c2ccc(N3CCOCC3=O)cc2)C(=O)O1)c1ccc(Cl)s1 (stereo not given) [Rivaroxaban] | 114 ± 11 | 119 | 89.9 ± 3.4 | 105 | 130 ± 15 | 94.8 | 85.2 ± 13 | 109 ± 9 | 117 ± 15
CC(C)C1CCC(C(=O)NC(Cc2ccccc2)C(=O)O)CC1 (stereo not given) [Nateglinide] | 84.1 ± 62 | 131 | 76.3 ± 6.6 | 87.4 | 112 ± 18 | 110 | 94 ± 4.4 | 117 ± 19 | 122 ± 17
CCc1ccc(CCOc2ccc(CC3SC(=O)NC3=O)cc2)nc1 (stereo not given) [Pioglitazone] | 93 ± 44 | 118 | 123 ± 30 | 104 | 135 ± 16 | 133 | 106 ± 8.1 | 106 ± 21 | 171 ± 1.9
Cc1ccnc(NS(=O)(=O)c2ccc(N)cc2)n1 [Sulfamerazine] | 100 ± 36 | 131 | 88.41 ± 0.75 | 84.2 | 103 ± 8.7 | 111 | 86.8 ± 8.5 | 75.2 ± 10 | 99.5 ± 6
CC(=O)c1c(C)c2cnc(Nc3ccc(N4CCNCC4)cn3)nc2n(C2CCCC2)c1=O.Cl | 134 ± 73 | 141 | 86.1 ± 9.9 | 152 | 110 ± 31 | 114 | 82.86 ± 0.55 | 88.8 ± 7.7 | 132 ± 6.1
COCCCOc1cc(CC(CC(N)C(O)CC(C(=O)NCC(C)(C)C(N)=O)C(C)C)C(C)C)ccc1OC.COCCCOc1cc(CC(CC(N)C(O)CC(C(=O)NCC(C)(C)C(N)=O)C(C)C)C(C)C)ccc1OC.O=C(O)C=CC(=O)O (stereo not given) [Aliskiren Hemifumarate] | 117 ± 11 | 157 | 107 ± 8.5 | 97.2 | 107 ± 2.1 | 148 | 108 ± 13 | 123 ± 14 | 140 ± 14
CN1C(C(=O)Nc2ccccn2)=C(O)c2ccccc2S1(=O)=O [Piroxicam] | 103 ± 9.8 | 102 | 53.8 ± 29 | 133 | 103 ± 3.6 | 90.5 | 88.27 ± 0.58 | 91.5 ± 17 | 117 ± 13
O=C(O)C1=CC(=NNc2ccc([O-])c(C(=O)[O-])c2)C=CC1=O.[Na+].[Na+] [Olsalazine Sodium] | 123 ± 2.4 | 108 | 127 ± 47 | 102 | 120 ± 30 | 88.2 | 91.8 ± 7.2 | 86.8 ± 7.9 | 112 ± 7.4
NNC(=O)c1ccncc1 [Isoniazid] | 97.4 ± 7.2 | 109 | 92.6 ± 10 | 87.2 | 119 ± 13 | 127 | 72.6 ± 13 | 95.6 ± 4 | 114 ± 3.3
COc1ccc(-c2ccc3cc(C(=O)O)ccc3c2)cc1C12CC3CC(CC(C3)C1)C2 [Adapalene] | 119 ± 6.1 | 81.4 | 92.2 ± 40 | 95.5 | 139 ± 23 | 82.7 | 179 ± 28 | 83.8 ± 12 | 114 ± 18
CN(C)CC(c1ccc(O)cc1)C1(O)CCCCC1 (stereo not given) [Desvenlafaxine] | 84 ± 2.4 | 118 | 92.5 ± 18 | 80.5 | 90.1 ± 13 | 126 | 92.2 ± 9.2 | 79.9 ± 7.9 | 124 ± 7.7
OCCOCCN1CCN(C2=Nc3ccccc3Sc3ccccc32)CC1 [Quetiapine] | 122 ± 13 | 109 | 94.9 ± 23 | 94.1 | 116 ± 8.1 | 94.1 | 101 ± 4 | 104 ± 5.5 | 131 ± 13
COc1cc(C=CC(=O)N2CCN(CC(=O)N3CCCC3)CC2)cc(OC)c1OC.O=C(O)C=CC(=O)O [Cinepazide maleate] | 90.6 ± 5.7 | 130 | 94.4 ± 8.9 | 94.4 | 81.9 ± 12 | 106 | 121 ± 8.9 | 111 ± 17 | 102 ± 8.3
CC(C)NCC(O)c1ccc(NS(C)(=O)=O)cc1.Cl (stereo not given) [Sotalol hydrochloride] | 102 ± 11 | 150 | 109 ± 2.9 | 111 | 126 ± 18 | 144 | 116 ± 4.6 | 110 ± 5.1 | 118 ± 2.6
COC(=O)CCc1ccc(OCC(O)CNC(C)C)cc1.Cl (stereo not given) [Esmolol HCl] | 133 ± 46 | 121 | 96.2 ± 1.9 | 95.3 | 96.8 ± 12 | 122 | 105 ± 18 | 108 ± 17 | 113 ± 2.2

SMILES | cell viability (HCI01) | cell viability (HCI03) | cell viability (HCI09) | cell viability (HCI11) | cell viability (HCI13) | cell viability (HCI16) | cell viability (UCD52) | cell viability (WHIM2) | cell viability (WHIM30)
O=C(O)CSCC(=O)NC1CCSC1=O (stereo not given) [Erdosteine] | 105 ± 12 | 125 | 108 ± 27 | 108 | 87.3 ± 5.8 | 134 | 94.1 ± 8.3 | 119 ± 33 | 177 ± 44
CCOc1nc2cccc(C(=O)O)c2n1Cc1ccc(-c2ccccc2-c2nc(=O)o[nH]2)cc1 [Azilsartan] | 79.7 ± 44 | 142 | 84.8 ± 13 | 92 | 99.8 ± 2.6 | 96.2 | 83.3 ± 7.1 | 97.9 ± 13 | 97.5 ± 2.2
O=S(=O)([O-])CCS.[Na+] [Mesna] | 112.4 ± 0.12 | 118 | 98.4 ± 6.8 | 103 | 141 ± 28 | 97.2 | 89.3 ± 3.8 | 100 ± 13 | 106 ± 6.6
CC(C)(C)C(=O)C(Oc1ccc(Cl)cc1)n1ccnc1 (stereo not given) [Climbazole] | 152 ± 37 | 115 | 89.7 ± 16 | 98.8 | 86.4 ± 8.3 | 131 | 96 ± 10 | 121 ± 6.3 | 120 ± 8.6
Nc1nc(=O)c2c([nH]1)NCC(CNc1ccc(C(=O)NC(CCC(=O)[O-])C(=O)[O-])cc1)N2C=O.O.O.O.O.O.[Ca+2] (stereo not given) [Leucovorin Calcium] | 104 ± 22 | 102 | 131 ± 55 | 83.9 | 108 ± 13 | 127 | 122 ± 2.5 | 67.9 ± 22 | 156 ± 29
Oc1c(Br)cc(Br)c2cccnc12 [Broxyquinoline] | 81.5 ± 50 | 89.1 | 25.5 ± 7.7 | 98.1 | 34.3 ± 4.1 | 122 | 72.8 ± 42 | 146 ± 60 | 98 ± 4.2
CNCC(O)c1ccc(O)c(O)c1 [L-Adrenaline] | 131 ± 58 | 137 | 142 ± 37 | 110 | 121 ± 32 | 138 | 112 ± 15 | 102 ± 7.6 | 162 ± 8.5
O=c1[nH]c(=O)n(C2CCCO2)cc1F (stereo not given) | 158 ± 9.9 | 110 | 109 ± 5.2 | 112 | 89.2 ± 7.7 | 143 | 116 ± 20 | 130 ± 13 | 130 ± 0.83
CN1C[C@@H]2c3ccccc3Oc3ccc(Cl)cc3[C@H]2C1.O=C(O)/C=C/C(=O)O [Asenapine] | 91.9 ± 7 | 93 | 68.9 ± 5.4 | 93.7 | 72.7 ± 4.8 | 121 | 71 ± 5.6 | 79.5 ± 14 | 114 ± 25
O=C(O)C=Cc1ccc(Cn2ccnc2)cc1 [Ozagrel] | 95.1 ± 6.6 | 145 | 90.9 ± 16 | 106 | 116 ± 6.6 | 98.4 | 88 ± 3.2 | 97.8 ± 2.4 | 87.2 ± 20
CCS(=O)(=O)CCn1c([N+](=O)[O-])cnc1C [Tinidazole] | 92 ± 28 | 111 | 79.8 ± 12 | 88.6 | 101 ± 4.4 | 101 | 83.4 ± 14 | 81.2 ± 1.9 | 163 ± 1.9
NC(=O)c1ncn(C2OC(CO)C(O)C2O)c1O (stereo not given) [Mizoribine] | 82.4 ± 3.9 | 89.4 | 93.1 ± 30 | 88.8 | 90.05 ± 0.16 | 87.7 | 88.5 ± 5 | 97 ± 11 | 84.4 ± 3.9
CC(Cc1cc2c(c(C(N)=O)c1)N(CCCO)CC2)NCCOc1ccccc1OCC(F)(F)F (stereo not given) [Silodosin] | 103 ± 7.4 | 99.5 | 106 ± 39 | 127 | 96.6 ± 16 | 117 | 82.5 ± 14 | 98 ± 21 | 94.2 ± 6.5
CC(=O)OCC(=O)NCCCOc1cccc(CN2CCCCC2)c1.Cl [Roxatidine Acetate HCl] | 175 ± 22 | 118 | 121 ± 11 | 120 | 141 ± 22 | 131 | 95.5 ± 9.9 | 106 ± 3.1 | 128 ± 15
Cc1cccc(Nc2ccccc2C(=O)O)c1C [Mefenamic Acid] | 103 ± 23 | 102 | 118 ± 43 | 98.1 | 113 ± 6.7 | 90.9 | 94.4 ± 5.6 | 109 ± 6 | 112 ± 1.5
COC(=O)C1C2CC3c4[nH]c5cc(OC)ccc5c4CCN3CC2CC(OC(=O)c2cc(OC)c(OC)c(OC)c2)C1OC.Cl (stereo not given) [Reserpine hydrochloride] | 109 ± 8.9 | 114 | 66.7 ± 3.4 | 97.6 | 124 ± 17 | 87.9 | 79.9 ± 1.5 | 92.6 ± 19 | 78.4 ± 6.3
Cc1cn(C2CC(O)C(CO)O2)c(=O)[nH]c1=O (stereo not given) [Telbivudine] | 125 ± 3.9 | 128 | 141 ± 78 | 115 | 164 ± 67 | 99.4 | 95.5 ± 9.2 | 94.1 ± 16 | 124 ± 24
CC1=NS(=O)(=O)c2cc(Cl)ccc2N1 [Diazoxide] | 92.6 ± 9.1 | 151 | 86.4 ± 17 | 98.1 | 99.6 ± 11 | 102 | 104 ± 2.7 | 95.9 ± 3.5 | 117 ± 3.8
O=C1CCc2ccc(OCCCCN3CCN(c4cccc(Cl)c4Cl)CC3)cc2N1 [Aripiprazole] | 105 ± 16 | 127 | 73.6 ± 6.5 | 82 | 73.33 ± 0.076 | 127 | 73.9 ± 8.9 | 104 ± 6.5 | 122 ± 3.3
COc1cc2ncnc(Nc3ccc(F)c(Cl)c3)c2cc1OCCCN1CCOCC1 [Gefitinib (ZD1839)] | 95.6 ± 51 | 55.3 | 77.9 ± 22 | 110 | 63.3 ± 1.6 | 94.8 | 52.2 ± 1.3 | 47.8 ± 2.2 | 128.3 ± 1.1
C1N2CN3CN1CN(C2)C3 [Methenamine] | 89.3 ± 14 | 127 | 101 ± 14 | 90.8 | 177 ± 29 | 104 | 90.2 ± 4.5 | 91.8 ± 2.4 | 142 ± 4.7
CC1(C)SC2C(NC(=O)C(N)c3ccc(O)cc3)C(=O)N2C1C(=O)O (stereo not given) [Amoxicillin] | 123 ± 28 | 112 | 103 ± 4.6 | 112 | 141 ± 17 | 120 | 84.9 ± 12 | 138 ± 44 | 102 ± 10
